# Reference: paper PMC7862700, “An all-to-all approach to the identification of sequence-specific readers for epigenetic DNA modifications on cytosine”
# Experiments:
# Experiment in all cases: DAPPL (digital affinity profiling via proximity ligation, sequencing); 10 mM Tris-HCl pH 7.5, 50 mM NaCl, 1 mM DTT, 4% glycerol, room temperature, 30 min; GST-TFs on glutathione beads, 16-mer random dsDNA library, 0.1% formaldehyde crosslink after washing; high values mean tight binding
# FLI1 = target: T1, FLI1 (Homo sapiens, UniProt Q01543 1-452); conditions: protein: recombinant; tags: N-terminal GST; dsDNA, one strand shown
# T1 sequence: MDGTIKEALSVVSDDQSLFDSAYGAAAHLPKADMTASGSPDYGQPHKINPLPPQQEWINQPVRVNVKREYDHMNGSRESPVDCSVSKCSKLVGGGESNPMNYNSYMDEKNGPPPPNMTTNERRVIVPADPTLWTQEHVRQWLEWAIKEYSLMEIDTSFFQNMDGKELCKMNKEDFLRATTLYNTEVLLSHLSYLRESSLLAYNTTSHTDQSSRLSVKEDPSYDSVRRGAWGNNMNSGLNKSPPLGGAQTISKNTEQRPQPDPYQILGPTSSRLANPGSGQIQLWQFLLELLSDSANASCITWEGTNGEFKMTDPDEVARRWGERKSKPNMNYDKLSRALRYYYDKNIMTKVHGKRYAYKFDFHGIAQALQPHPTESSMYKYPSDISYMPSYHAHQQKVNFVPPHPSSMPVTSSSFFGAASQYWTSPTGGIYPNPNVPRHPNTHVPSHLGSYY
# How it was run: (§1)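 GST fusions of human transcription factors were expressed in yeast and captured with glutathione beads. Once given DNA barcodes and pooled alongside a tag-only sample, they were incubated for 30 min at room temperature with 200 nmole of a random double-stranded 16-mer DNA library in Tris/NaCl/DTT/glycerol buffer, then washed, crosslinked (0.1% formaldehyde), proximity-ligated, PCR-amplified and sequenced on an Illumina NextSeq500. The binding signal of each hexamer is its read frequency for a factor divided by its frequency for the tag-only sample.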
# ELK1 = target: T2, ELK1 (Homo sapiens, UniProt P19419 1-428); conditions: protein: recombinant; tags: N-terminal GST; dsDNA, one strand shown
# T2 sequence: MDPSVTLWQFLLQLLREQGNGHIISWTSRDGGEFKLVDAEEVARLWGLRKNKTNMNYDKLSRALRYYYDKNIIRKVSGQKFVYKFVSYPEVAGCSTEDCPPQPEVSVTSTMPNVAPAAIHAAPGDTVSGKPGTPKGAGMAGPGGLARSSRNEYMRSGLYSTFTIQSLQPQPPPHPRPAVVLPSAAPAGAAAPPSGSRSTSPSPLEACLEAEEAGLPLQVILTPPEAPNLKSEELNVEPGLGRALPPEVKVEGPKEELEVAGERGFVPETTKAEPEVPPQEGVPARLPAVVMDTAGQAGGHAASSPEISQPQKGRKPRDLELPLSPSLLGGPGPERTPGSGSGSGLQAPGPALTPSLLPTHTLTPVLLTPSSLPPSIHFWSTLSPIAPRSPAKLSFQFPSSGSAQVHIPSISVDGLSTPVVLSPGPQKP
# How it was run: as §1
# GABPA = target: T3, GABPA (Homo sapiens, UniProt Q06546 1-454); conditions: protein: recombinant; tags: N-terminal GST; dsDNA, one strand shown
# T3 sequence: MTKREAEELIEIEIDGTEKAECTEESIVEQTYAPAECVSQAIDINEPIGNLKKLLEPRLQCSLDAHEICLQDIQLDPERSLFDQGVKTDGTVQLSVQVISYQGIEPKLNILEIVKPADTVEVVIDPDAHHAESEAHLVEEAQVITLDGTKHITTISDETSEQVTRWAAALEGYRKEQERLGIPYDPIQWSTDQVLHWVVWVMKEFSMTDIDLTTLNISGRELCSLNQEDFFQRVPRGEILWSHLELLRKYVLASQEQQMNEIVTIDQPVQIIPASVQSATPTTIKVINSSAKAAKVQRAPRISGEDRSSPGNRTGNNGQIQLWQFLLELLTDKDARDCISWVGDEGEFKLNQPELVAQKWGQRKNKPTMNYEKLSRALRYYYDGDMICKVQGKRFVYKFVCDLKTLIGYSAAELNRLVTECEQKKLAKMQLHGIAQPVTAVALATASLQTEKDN
# How it was run: as §1
# ERG = target: T4, ERG (Homo sapiens, UniProt P11308 1-479); conditions: protein: recombinant; tags: N-terminal GST; dsDNA, one strand shown
# T4 sequence: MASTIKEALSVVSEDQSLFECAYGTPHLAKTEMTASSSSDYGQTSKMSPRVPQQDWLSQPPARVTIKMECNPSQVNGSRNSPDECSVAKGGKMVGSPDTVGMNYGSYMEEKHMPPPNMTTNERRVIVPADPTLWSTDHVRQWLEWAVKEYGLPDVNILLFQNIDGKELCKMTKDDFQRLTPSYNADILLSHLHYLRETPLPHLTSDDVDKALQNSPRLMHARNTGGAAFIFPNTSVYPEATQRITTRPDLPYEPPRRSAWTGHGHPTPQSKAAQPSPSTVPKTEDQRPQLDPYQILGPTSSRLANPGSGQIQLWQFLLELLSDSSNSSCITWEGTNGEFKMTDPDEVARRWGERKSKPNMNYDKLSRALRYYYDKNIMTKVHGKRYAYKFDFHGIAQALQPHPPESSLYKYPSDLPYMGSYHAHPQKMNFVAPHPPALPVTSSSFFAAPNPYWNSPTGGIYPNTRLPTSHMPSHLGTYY
# How it was run: as §1
# ELF1 = ELF1 (Homo sapiens, UniProt P32519 1-619); conditions: protein: recombinant; tags: N-terminal GST; dsDNA, one strand shown
# How it was run: as §1
# EHF = target: T5, EHF (Homo sapiens, UniProt Q9NZC4 1-300); conditions: protein: recombinant; tags: N-terminal GST; dsDNA, one strand shown
# T5 sequence: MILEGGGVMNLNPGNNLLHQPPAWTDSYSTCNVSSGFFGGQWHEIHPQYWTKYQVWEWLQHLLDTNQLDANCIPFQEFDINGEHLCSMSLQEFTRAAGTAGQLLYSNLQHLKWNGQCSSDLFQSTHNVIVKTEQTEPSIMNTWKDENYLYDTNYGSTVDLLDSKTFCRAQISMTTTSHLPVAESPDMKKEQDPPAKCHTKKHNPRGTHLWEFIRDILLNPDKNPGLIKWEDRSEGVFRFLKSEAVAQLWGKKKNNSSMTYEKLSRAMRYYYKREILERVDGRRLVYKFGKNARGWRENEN
# How it was run: as §1
# SPI1 = SPI1 (Homo sapiens, UniProt P17947 1-270); conditions: protein: recombinant; tags: N-terminal GST; dsDNA, one strand shown
# How it was run: as §1
# SPIB = SPIB (Homo sapiens, UniProt Q01892 1-262); conditions: protein: recombinant; tags: N-terminal GST; dsDNA, one strand shown
# How it was run: as §1
# ELK3 = target: T6, ELK3 (Homo sapiens, UniProt P41970 1-407); conditions: protein: recombinant; tags: N-terminal GST; dsDNA, one strand shown
# T6 sequence: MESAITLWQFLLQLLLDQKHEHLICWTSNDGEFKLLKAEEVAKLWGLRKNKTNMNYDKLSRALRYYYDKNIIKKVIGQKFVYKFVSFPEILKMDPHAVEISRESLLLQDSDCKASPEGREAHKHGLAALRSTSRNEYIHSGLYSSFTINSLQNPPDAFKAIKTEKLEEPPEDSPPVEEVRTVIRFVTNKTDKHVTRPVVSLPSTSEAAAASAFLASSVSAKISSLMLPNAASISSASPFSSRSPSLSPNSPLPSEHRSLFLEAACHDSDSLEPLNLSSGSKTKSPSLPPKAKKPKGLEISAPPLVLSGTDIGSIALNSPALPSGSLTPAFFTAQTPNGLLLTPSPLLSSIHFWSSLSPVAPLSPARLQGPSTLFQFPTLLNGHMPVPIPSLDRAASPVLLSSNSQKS
# How it was run: as §1
# FEV = target: T7, FEV (Homo sapiens, UniProt Q99581 1-238); conditions: protein: recombinant; tags: N-terminal GST; dsDNA, one strand shown
# T7 sequence: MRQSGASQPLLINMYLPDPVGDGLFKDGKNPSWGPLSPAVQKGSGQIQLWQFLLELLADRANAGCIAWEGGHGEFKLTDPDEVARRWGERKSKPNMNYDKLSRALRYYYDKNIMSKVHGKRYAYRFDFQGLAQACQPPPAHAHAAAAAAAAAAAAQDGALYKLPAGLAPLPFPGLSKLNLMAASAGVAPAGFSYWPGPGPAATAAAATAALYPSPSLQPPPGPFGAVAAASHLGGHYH
# How it was run: as §1
# ETV5 = ETV5 (Homo sapiens, UniProt P41161 1-510); conditions: protein: recombinant; tags: N-terminal GST; dsDNA, one strand shown
# How it was run: as §1
# HSF1 = HSF1 (Homo sapiens, UniProt Q00613 1-529); conditions: protein: recombinant; tags: N-terminal GST; chain copies: 3; dsDNA, one strand shown
# How it was run: as §1
# SPIC = target: T8, SPIC (Homo sapiens, UniProt Q8N5J4 1-248); conditions: protein: recombinant; tags: N-terminal GST; dsDNA, one strand shown
# T8 sequence: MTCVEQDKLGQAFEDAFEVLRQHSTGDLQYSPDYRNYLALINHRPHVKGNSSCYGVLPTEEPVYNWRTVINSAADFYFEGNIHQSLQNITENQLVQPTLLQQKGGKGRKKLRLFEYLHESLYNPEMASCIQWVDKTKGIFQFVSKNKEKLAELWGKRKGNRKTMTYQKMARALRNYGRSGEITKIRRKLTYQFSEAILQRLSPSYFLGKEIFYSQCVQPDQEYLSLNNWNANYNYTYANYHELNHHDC
# How it was run: as §1
# ELF4 = ELF4 (Homo sapiens, UniProt Q99607 1-663); conditions: protein: recombinant; tags: N-terminal GST; dsDNA, one strand shown
# How it was run: as §1
# ELK4 = target: T9, ELK4 (Homo sapiens, UniProt P28324-2 1-405); conditions: protein: recombinant; tags: N-terminal GST; dsDNA, one strand shown
# T9 sequence: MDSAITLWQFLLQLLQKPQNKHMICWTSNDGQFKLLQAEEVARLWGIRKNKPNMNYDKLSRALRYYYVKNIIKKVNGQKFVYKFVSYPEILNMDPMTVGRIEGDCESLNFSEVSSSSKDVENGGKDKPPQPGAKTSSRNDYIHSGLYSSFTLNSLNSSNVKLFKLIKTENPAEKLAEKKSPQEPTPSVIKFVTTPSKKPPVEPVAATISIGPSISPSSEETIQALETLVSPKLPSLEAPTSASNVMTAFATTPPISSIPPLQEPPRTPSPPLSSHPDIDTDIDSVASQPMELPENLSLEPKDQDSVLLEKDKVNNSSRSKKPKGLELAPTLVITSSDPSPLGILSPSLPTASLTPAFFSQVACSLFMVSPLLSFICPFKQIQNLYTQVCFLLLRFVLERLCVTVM
# How it was run: as §1
# ETV2 = target: T10, ETV2 (Homo sapiens, UniProt O00321 1-342); conditions: protein: recombinant; tags: N-terminal GST; dsDNA, one strand shown
# T10 sequence: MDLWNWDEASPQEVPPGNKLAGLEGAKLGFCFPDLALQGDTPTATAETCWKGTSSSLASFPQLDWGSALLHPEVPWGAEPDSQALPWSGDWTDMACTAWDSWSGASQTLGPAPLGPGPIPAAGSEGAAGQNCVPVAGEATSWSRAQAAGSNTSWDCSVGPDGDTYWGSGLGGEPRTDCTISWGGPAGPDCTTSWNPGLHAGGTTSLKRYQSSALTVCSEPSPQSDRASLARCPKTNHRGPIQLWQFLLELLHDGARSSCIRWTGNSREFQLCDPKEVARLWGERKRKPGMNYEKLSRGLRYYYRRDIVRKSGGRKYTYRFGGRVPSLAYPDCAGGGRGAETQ
# How it was run: as §1
# ELF3 = target: T11, ELF3 (Homo sapiens, UniProt P78545 1-371); conditions: protein: recombinant; tags: N-terminal GST; dsDNA, one strand shown
# T11 sequence: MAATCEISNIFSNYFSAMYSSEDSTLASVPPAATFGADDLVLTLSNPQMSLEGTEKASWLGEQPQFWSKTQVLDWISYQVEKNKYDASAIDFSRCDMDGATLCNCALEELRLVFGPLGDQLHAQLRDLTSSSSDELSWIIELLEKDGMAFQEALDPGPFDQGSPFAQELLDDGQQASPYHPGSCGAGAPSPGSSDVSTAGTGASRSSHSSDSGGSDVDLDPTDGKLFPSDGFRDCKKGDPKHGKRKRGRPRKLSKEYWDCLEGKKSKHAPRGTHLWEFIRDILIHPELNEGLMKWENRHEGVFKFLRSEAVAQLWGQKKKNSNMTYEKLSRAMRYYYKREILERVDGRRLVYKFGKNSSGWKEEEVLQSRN
# How it was run: as §1
# CRX = CRX (Homo sapiens, UniProt O43186 1-299); conditions: protein: recombinant; tags: N-terminal GST; dsDNA, one strand shown
# How it was run: as §1
# ETV1 = ETV1 (Homo sapiens, UniProt P50549 1-477); conditions: protein: recombinant; tags: N-terminal GST; dsDNA, one strand shown
# How it was run: as §1
# Sequence of SPIB (Q01892 whole entry): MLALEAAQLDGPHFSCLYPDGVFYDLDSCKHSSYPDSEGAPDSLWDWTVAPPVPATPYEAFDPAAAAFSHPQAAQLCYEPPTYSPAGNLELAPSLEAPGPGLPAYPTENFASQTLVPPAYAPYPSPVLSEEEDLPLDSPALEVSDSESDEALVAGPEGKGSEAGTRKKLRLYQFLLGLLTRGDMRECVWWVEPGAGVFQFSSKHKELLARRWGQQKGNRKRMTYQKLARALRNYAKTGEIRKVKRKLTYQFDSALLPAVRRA
# Sequence of CRX (O43186 whole entry): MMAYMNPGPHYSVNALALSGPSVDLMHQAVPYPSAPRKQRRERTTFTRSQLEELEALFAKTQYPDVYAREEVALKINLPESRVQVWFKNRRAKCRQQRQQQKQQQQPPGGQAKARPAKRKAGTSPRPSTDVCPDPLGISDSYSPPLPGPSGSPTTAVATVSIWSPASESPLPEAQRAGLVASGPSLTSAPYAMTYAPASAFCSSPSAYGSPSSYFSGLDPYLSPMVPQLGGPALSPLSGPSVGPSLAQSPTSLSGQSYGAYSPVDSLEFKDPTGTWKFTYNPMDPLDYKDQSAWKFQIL
# Sequence of ELF4 (Q99607 whole entry): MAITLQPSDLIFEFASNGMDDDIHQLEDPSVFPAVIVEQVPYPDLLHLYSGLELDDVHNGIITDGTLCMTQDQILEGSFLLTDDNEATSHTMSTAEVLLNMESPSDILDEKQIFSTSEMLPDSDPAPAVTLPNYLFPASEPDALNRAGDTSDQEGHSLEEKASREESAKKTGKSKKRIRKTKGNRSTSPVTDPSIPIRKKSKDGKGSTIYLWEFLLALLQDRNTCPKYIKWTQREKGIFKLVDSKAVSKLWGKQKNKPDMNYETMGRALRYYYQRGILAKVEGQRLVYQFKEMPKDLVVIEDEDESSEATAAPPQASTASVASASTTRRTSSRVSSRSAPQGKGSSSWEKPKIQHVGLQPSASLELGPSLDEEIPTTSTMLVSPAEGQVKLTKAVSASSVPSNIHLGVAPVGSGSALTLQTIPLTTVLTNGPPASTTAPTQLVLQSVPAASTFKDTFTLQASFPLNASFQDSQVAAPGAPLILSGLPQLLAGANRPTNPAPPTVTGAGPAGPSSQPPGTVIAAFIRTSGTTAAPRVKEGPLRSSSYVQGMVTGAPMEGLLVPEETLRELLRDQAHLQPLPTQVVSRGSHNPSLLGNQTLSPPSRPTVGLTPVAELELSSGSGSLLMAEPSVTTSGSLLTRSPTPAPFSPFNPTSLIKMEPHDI
# Sequence of ELF1 (P32519 whole entry): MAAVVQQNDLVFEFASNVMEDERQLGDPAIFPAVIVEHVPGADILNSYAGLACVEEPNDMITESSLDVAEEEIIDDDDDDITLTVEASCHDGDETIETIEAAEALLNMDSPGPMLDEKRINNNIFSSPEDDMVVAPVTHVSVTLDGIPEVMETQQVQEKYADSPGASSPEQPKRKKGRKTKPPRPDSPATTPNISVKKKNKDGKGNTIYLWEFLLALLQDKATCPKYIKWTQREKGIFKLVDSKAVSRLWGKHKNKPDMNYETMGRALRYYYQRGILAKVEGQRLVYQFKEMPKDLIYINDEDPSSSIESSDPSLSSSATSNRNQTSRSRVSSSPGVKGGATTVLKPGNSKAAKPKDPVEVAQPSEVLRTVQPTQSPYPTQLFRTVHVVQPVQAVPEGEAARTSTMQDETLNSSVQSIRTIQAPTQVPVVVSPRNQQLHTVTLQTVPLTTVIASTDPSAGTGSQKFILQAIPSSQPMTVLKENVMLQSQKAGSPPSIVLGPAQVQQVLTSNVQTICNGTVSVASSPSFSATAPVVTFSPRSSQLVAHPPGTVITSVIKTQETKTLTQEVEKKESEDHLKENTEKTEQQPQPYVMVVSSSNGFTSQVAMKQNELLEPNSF
# Sequence of ETV5 (P41161 whole entry): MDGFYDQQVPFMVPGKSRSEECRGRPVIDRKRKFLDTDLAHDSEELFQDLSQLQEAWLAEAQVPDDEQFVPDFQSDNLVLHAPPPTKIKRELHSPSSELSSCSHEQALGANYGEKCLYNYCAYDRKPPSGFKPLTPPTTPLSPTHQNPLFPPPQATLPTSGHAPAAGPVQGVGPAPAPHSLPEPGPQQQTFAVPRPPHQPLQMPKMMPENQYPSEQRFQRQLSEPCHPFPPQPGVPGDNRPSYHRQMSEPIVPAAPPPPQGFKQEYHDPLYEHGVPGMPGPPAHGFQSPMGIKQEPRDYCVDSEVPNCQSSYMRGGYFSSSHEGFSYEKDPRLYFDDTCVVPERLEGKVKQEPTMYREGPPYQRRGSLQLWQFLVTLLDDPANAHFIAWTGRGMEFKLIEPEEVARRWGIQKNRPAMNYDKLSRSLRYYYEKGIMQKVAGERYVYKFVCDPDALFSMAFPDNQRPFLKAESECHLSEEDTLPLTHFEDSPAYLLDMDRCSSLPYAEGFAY
# Sequence of ETV1 (P50549 whole entry): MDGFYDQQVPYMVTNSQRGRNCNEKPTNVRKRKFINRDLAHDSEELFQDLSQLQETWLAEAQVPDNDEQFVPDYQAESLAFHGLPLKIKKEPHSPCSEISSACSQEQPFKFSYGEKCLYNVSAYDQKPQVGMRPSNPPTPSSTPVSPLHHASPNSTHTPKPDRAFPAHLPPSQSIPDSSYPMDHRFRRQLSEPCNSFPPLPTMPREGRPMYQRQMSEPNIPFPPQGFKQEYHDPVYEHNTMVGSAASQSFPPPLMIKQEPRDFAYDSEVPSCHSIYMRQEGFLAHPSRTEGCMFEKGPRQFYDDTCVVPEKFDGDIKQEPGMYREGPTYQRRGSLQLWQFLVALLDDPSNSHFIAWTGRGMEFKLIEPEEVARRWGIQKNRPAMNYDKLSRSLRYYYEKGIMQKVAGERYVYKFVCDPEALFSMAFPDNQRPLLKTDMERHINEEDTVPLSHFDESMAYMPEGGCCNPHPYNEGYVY
# Sequence of HSF1 (Q00613 whole entry): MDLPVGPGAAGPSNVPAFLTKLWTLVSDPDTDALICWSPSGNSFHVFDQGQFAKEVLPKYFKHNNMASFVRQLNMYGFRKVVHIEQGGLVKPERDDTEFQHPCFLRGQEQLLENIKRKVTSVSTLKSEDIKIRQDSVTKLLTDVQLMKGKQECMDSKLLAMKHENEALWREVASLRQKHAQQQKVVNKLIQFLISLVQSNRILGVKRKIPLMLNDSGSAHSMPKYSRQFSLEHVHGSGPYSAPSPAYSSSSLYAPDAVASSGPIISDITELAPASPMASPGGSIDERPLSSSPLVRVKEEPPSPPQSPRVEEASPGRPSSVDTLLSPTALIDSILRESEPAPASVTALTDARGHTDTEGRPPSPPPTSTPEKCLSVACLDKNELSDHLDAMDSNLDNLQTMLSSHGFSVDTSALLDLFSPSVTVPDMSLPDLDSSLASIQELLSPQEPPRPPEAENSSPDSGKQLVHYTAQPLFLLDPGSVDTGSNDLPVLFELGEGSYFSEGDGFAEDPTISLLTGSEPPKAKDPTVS
sequence,measurement,setting,value
TATCGT,binding signal,FLI1,"1.18 fold enrichment (6-mer frequency, TF over GST control)"
same,binding signal,ELK1,"1.28 fold enrichment (6-mer frequency, TF over GST control)"
same,binding signal,GABPA,"1.04 fold enrichment (6-mer frequency, TF over GST control)"
same,binding signal,ERG,"1.14 fold enrichment (6-mer frequency, TF over GST control)"
same,binding signal,ELF1,"1.14 fold enrichment (6-mer frequency, TF over GST control)"
same,binding signal,EHF,"1.1 fold enrichment (6-mer frequency, TF over GST control)"
same,binding signal,SPI1,"1.07 fold enrichment (6-mer frequency, TF over GST control)"
same,binding signal,SPIB,"1.2 fold enrichment (6-mer frequency, TF over GST control)"
same,binding signal,ELK3,"1.18 fold enrichment (6-mer frequency, TF over GST control)"
same,binding signal,FEV,"1.05 fold enrichment (6-mer frequency, TF over GST control)"
same,binding signal,ETV5,"1.12 fold enrichment (6-mer frequency, TF over GST control)"
same,binding signal,HSF1,"1.17 fold enrichment (6-mer frequency, TF over GST control)"
same,binding signal,SPIC,"1.09 fold enrichment (6-mer frequency, TF over GST control)"
same,binding signal,ELF4,"1.07 fold enrichment (6-mer frequency, TF over GST control)"
same,binding signal,ELK4,"1.13 fold enrichment (6-mer frequency, TF over GST control)"
same,binding signal,ETV2,"1.16 fold enrichment (6-mer frequency, TF over GST control)"
same,binding signal,ELF3,"1.15 fold enrichment (6-mer frequency, TF over GST control)"
same,binding signal,CRX,"1.28 fold enrichment (6-mer frequency, TF over GST control)"
same,binding signal,ETV1,"1.21 fold enrichment (6-mer frequency, TF over GST control)"
